Myeloid diff 2 = myeloid differentiation induction | AID 624256 | calls only at 10 µM | ER-HoxA9 myeloid progenitors, lysozyme-GFP differentiation, flow cytometry | hit rate 1% among 360,000;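 active = normalized GFP-positive differentiation at or above the plate's own cutoff, the solvent-only control mean plus 3 SD; inconclusive = no clear call, values can overlap the other calls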;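 note: cells exposed to compound for four days before flow analysis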
NR3A LBD binder = modulators (binders) of human NR3A ligand-binding domain | NR3A LBD differential scanning fluorimetry, Tm shift; 0% = protein alone, 100% = glycine-bound protein | Tm shift relative to glycine control, % at 25 µM | hit rate 2.5% among 340,000;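 active = melting temperature shift of at least 10% of the positive control shift, at one fixed dose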
MPTP block = inhibitors of mitochondrial permeability transition pore | isolated mouse mitochondria, Ca2+ swelling absorbance, 30 min | inhibition, % at 10 µM | hit rate 1.4% among 360,000;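 active = inhibition of 50% or more, scaled per plate between neutral and stimulator controls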;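 note: 0% = DMSO wells given calcium and 100% = 1 mM EGTA wells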
rCAG binder = molecules binding r(CAG) RNA repeats; r(CAG) RNA repeat, TO-PRO-1 dye displacement fluorescence; inhibition, % at 3 µM; hit rate 1.3% among 370,000; AID 651821;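 active = inhibition above the plate cutoff, the mean of all test compounds on that plate plus 3 SD, cut at about 35% in these data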;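 note: 0% = DMSO alone and 100% = 100 µM mitoxantrone as full dye displacement; higher means more dye released from RNA so lower well fluorescence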
FAS-TE inh = inhibitors of human fatty acid synthase thioesterase domain. P49327. recombinant FAS-TE, OMFH fluorogenic substrate, fluorescence endpoint. hit rate 0.67% among 360,000. inhibition, % at 15 µM. AID 602261;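 active = compounds whose normalised, plate-corrected inhibition of enzyme fluorescence in the single-dose primary screen is 50% or more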;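 note: 0% = DMSO with enzyme and 100% = substrate without enzyme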
The depositor's hits bear a star; i = inactive; ? = inconclusive; . = not tested or not shown; + = active, no number. A selection: hits, their analogues and other compounds. The true share with any hit is near 5.7%.

SMILES	Myeloid diff 2	NR3A LBD binder	MPTP block	rCAG binder	FAS-TE inh
CCCOc1ccc(C(=O)N2CCC(Oc3cccnc3)CC2)cc1	.	.	.	-2.5	.
O=C(N/N=C\c1cccnc1)c1cc(-c2ccc(Cl)s2)[nH]n1	i	22.9*	-1.7	5.6	-9.7
Cc1c(N2C(=O)c3ccccc3C2(O)c2ccccc2)c(=O)n(-c2ccccc2)n1C (stereo not given)	i	0.5	-0.4	-4.7	-6.8
COc1cc(OC)cc(-c2nnc(NC(=O)CCS(=O)(=O)c3ccc(C)cc3)o2)c1	i	-2.2	1.0	17.7	-1.8
C[C@H]1C2CC(OC(=O)Nc3ccccc3C(F)(F)F)C(C2)[C@H]2CCCCN21 (stereo not given in full)	.	.	.	6.7	.
COc1ccc(NC(=O)CSc2nnc(NC(=O)c3ccc(S(=O)(=O)N4CCOCC4)cc3)s2)cc1	i	31.1*	0.4	1.8	-10.9
O=C(OC(C(=O)Nc1cccc(C(F)(F)F)c1)c1ccccc1)C1CCCCC1 (stereo not given)	i	13.7*	41.5	3.5	22.8
COc1ccc(NC(=O)COC(=O)Cc2c[nH]c3ccccc23)cc1Cl	?	19.8*	0.8	3.9	11.4
CC(C)CNS(=O)(=O)c1ccc(S(=O)(=O)N2CCCN(Cc3ccccc3)C2)cc1	i	12.7*	0.8	.	-0.9
O=C1CC(C(=O)N2CCc3ccccc32)CN1c1ccccc1 (stereo not given)	i	-0.4	-0.5	0.2	2.9
Cc1cccc(C)c1Nc1nnc(SCc2nc3ccccc3c(=O)[nH]2)s1	i	31.6*	1.1	-4.9	-6.6
CC(=O)Nc1cccc(-c2ccnc3c2CC(C)(C(=O)NCc2ccc(F)c(F)c2)O3)c1 (stereo not given)	+	.	1.5	2.0	-3.9
CCN(C[C@H]1N[C@@](Cc2ccccc2)(C(=O)OC)[C@H]2C(=O)N(Cc3ccccc3)C(=O)[C@@H]12)C(=O)Nc1ccc(C)cc1	i	2.2	1.9	10.4	23.6
Cc1cc(C(=O)O)c2ccccc2n1	+	-1.2	-1.9	-1.9	-4.2
COc1ccc(Cc2nnc(SCC(=O)NC3CCCC3)o2)cc1	i	18.7*	-1.2	-4.2	-9.5
O=C(Nc1ccc([N+](=O)[O-])cc1)c1ccc(S(=O)(=O)N2CCCC2)cc1	i	10.6*	0.8	0.6	1.6
CCCCc1c(-c2ccccc2OC)ncn1Cc1ccc(OC)cc1	.	.	.	0.6	.
COc1ccc(OCc2nn3c(-c4ccccc4)nnc3s2)cc1	.	.	.	1.2	.
Cc1ccc(Oc2ccc3c(c2)C(=O)N(c2ccc(S(=O)(=O)Nc4nccs4)cc2)C3=O)cc1	i	1.4	4.1	61.1*	-15.8
O=C(NCCc1ccccc1)OCc1cn(Cc2cc(F)cc(F)c2)nn1	.	.	.	1.8	.
COCC(=O)n1nc(-c2ccccc2)nc1NCc1ccc(F)cc1	i	12.7*	0.5	-3.6	-1.6
O=C(c1cccc(C(F)(F)F)c1)C1CCCN(C(=O)CN2CCOC2=O)C1 (stereo not given)	i	11.1*	0.6	-8.5	-5.9
COc1cccc(C(=O)Nc2ccc(C)cc2)c1	i	-9.7	-4.0	1.2	-7.0
COC(=O)C(C[N+](=O)[O-])C1=C(O)CC(C)(C)CC1=O (stereo not given)	.	.	.	1.4	.
NN(Cc1ccccc1)C(=S)Nc1ccc(Cl)c(Cl)c1	i	5.5	3.3	3.0	45.1
SMILES	Myeloid diff 2	NR3A LBD binder	MPTP block	rCAG binder	FAS-TE inh
COc1ccc(NC(=S)N2C3CCC2CC(NC(=O)NC24CC5CC(CC(C5)C2)C4)C3)c(OC)c1 (stereo not given)	i	1.6	-1.5	-2.9	2.8
COc1cccc2sc(Nc3nc(-c4cc5ccccc5oc4=O)cs3)nc12	?	19.8*	2.0	20.2	3.1
COC(=O)C1=C(C)N(C)C(=NCc2ccccc2)NC1c1ccccc1C(F)(F)F (stereo not given)	.	.	.	5.0	.
CCOC(=O)CC[C@H]1CC[C@]2(CCCN(C(=O)c3ccccc3)C2)O1	.	.	.	0.0	.
COc1ccc(CCN2C(=O)CC(NNc3ccc([N+](=O)[O-])cc3)C2=O)cc1OC (stereo not given)	+	-6.0	2.5	9.0	6.9
Cc1ncoc1C(=O)N1CCCC(N2CCN(c3ccccc3F)CC2)C1 (stereo not given)	i	-1.1	1.2	-3.7	-8.4
CC(=O)Nc1cc2nc3ccccc3oc-2cc1=O	.	.	.	-0.1	.
COc1ccc(/C=N/NC(=O)c2ccncc2)cc1CN1CCOCC1	i	12.2*	-1.4	-4.6	-3.4
O=C1OCCN1c1ccccc1	i	1.2	0.2	4.0	-7.6
O=S(=O)(NCc1ccccc1)c1ccc(-c2cnc(C3CC3)o2)cc1	i	2.0	-0.6	-2.5	1.1
O=C(Nc1c(C(=O)c2ccccc2)oc2ccccc12)c1cc(-c2ccccc2O)n[nH]1	i	28.4*	8.0	21.6	-3.2
Oc1ccc(C[C@H]2CNC(=S)N2CC2CCCN2C[C@H](Cc2ccc(O)cc2)N2C[C@H](Cc3ccc(O)cc3)N(CC3CCCCCC3)C2=S)cc1 (stereo not given in full)	i	27.9*	1.5	15.8	-70.0
CCOC(=O)c1c(NC(=O)CSc2nnc(-c3cccc(C)c3)n2CC)sc(C(C)=O)c1C	i	-1.6	7.3	5.1	36.6
O=C(N/N=C/c1cccnc1)c1ccc(Cl)c(Cl)c1	i	13.9*	0.7	-3.1	0.5
O=C(CCCOC(=O)c1cccnc1Cl)c1ccc(Br)cc1	i	3.0	-0.4	-0.6	22.5
O=C(N/N=C/c1sc(N2CCOCC2)nc1-c1ccccc1)c1ccccc1Cl	i	-3.0	-1.5	-2.3	3.9
COc1ccc(Nc2ncnc3c2cnn3-c2ccccc2)cc1OC	i	0.4	-1.7	2.0	0.7
CC(=O)C1=C(O)C(=O)N(c2ccc(Br)cc2)C1c1ccccc1[N+](=O)[O-] (stereo not given)	i	2.2	1.1	29.0	-2.0
CC(=O)CCS(=O)(=O)c1ccc(NC(C)=O)cc1	i	0.8	-0.1	0.5	-2.9
CN(C)CCNC(=O)c1ccc(Cl)s1	+	6.4	-0.4	0.5	-4.6
COc1ccc(/C=C/S(=O)(=O)NCc2ccc(F)cc2)c(CNC(=O)OC(C)(C)C)c1	.	.	.	3.0	.
COc1ccc(C2NCCc3c2[nH]c2ccccc32)cc1CN1CCc2cc(OC)c(OC)cc2C1C (stereo not given)	i	-0.5	0.0	.	-2.1
COc1ccc(S(=O)(=O)N2CCCCCC2)cc1N(C)S(=O)(=O)c1ccccc1	i	12.2*	0.2	-3.5	16.2
N=c1n(Cc2ccccc2)c2ccccc2n1CC(O)c1ccco1 (stereo not given)	+	-0.2	-2.2	10.0	-23.1
O=C(Nc1ccc(-c2nc3ccccc3s2)cc1)C1=COCCO1	i	30.1*	4.1	0.2	-1.7
COc1ccc(C2=CSC(/N=C/c3ccc(F)cc3)=NN2)cc1	i	21.2*	4.2	17.0	1.1
CCOC(=O)N1CCN(C(=O)COc2ccc(S(=O)(=O)NCc3ccccc3)cc2)CC1	+	2.6	3.6	-3.5	-7.7
Oc1cc(O)cc(-c2cc3ccc(O)cc3o2)c1	i	16.1*	-0.3	11.7	2.1
Cc1cc(C)cc(N(CC(=O)NCc2ccco2)C(=O)CCC(=O)Nc2ccccn2)c1	i	17.4*	0.2	-9.0	-1.0
